Screening results (PubChem BioAssay)
Shown are actives, neighbours in structure and some others; about 1.4% of the full set was active somewhere.
PriA SSB inh – blocks PriA binding to SSB C-terminal tail | inhibition, % at 33 µM | AID 1272365 | AlphaScreen SSBct-PriA binding, biotinylated peptide | 430,000 compounds, 0.6% hits; in the data active = inhibition mostly above about 37%, no sharp cut-off; inactive = mostly below about 20%;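 note: plate controls were negative control peptide for no effect and reference peptide for full effect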
Mtb hypoxia rep – inhibitors of hypoxia-regulated fluorescent reporter in Mycobacterium tuberculosis. M. tuberculosis hypoxia-regulated fluorescent reporter, fluorescence. fluorescence inhibition, % (no concentration beside the values). 300,000 compounds, 0.1% hits. AID 1159583; in the data active = fluorescence inhibition mostly above about 23%, no sharp cut-off; inactive = mostly below about 17%
Sa RN4220 lethal – kills Staphylococcus aureus RN4220; S. aureus RN4220 growth, OD600, 16 h; inhibition, % (test concentration not listed); 330,000 compounds, 0.33% hits; AID 1259311; in the data active = inhibition above about 85%;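 note: plate controls were untreated cells for no effect and reference antibiotic for full effect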
Sa ugtP lethal – kills S. aureus RN4220 lacking UgtP; S. aureus RN4220 ugtP deletion, OD600 growth, 16 h; growth inhibition, % (no concentration beside the values); 330,000 compounds, 0.54% hits; in the data active = growth inhibition above about 68%;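 note: plate controls were untreated wells for no effect and antibiotic for full effect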
CCHFV vOTU inh – blocks the CCHF virus ovarian tumor domain protease; AID 651958; 370,000 compounds, 0.55% hits; inhibition, % at 11.5 µM; CCHFV vOTU protease, Pep-AMC fluorescence; in the data active = inhibition above about 30%; note: 0% = vehicle wells with enzyme and 100% = no enzyme wells
* = called active by the depositor; . = not tested or not shown; ! = not active in a repeat.

SMILES | PriA SSB inh | Mtb hypoxia rep | Sa RN4220 lethal | Sa ugtP lethal | CCHFV vOTU inh
CCCOc1cc(N2CCN(C(=O)Nc3ccc(C)c(F)c3)CC2)nc(C)n1 | -5.0 | . | . | . | .
CCOC(=O)c1cc2c(ccn2C)n1CC(=O)N(Cc1ccccc1)c1ccc(F)cc1 | 7.2 | 4.6 | 3.4 | -4.1 | 7.7
CCOc1ccc(NC(=O)Cc2ccccc2)c([N+](=O)[O-])c1 | 42.9* | 11.5 | 4.9 | 16.4 | 2.8
CCn1nc([N+](=O)[O-])c(C(C#N)c2nc3ccccc3n2C)c(Cl)c1=O (centres undefined) | 23.5 | 11.6 | 13.2 | -5.4 | -0.8
CCn1cc(C(=O)O)c(=O)c2cc(F)c(N3CCNCC3)nc21 | -3.2 | . | 97.6* | 97.4* | 6.2
Cc1cc(N2CCN(c3ccc(O)cc3)CC2)nc(-n2nc(C)cc2C)n1 | 8.0 | . | . | . | .
O=C(O)CCC(=NNc1ccccc1[N+](=O)[O-])c1cccs1 | 42.3* | 13.5 | 28.5 | 6.3 | .
Cc1ccn(-c2ccc(Nc3ccc(NC(=O)c4c(F)cccc4F)cc3)nn2)n1 | -11.0 | . | . | . | .
CC(OC(=O)COc1ccc(Nc2ccccc2)cc1)C(=O)N(C)c1ccccc1 (centres undefined) | 40.1* | 7.3 | -1.0 | -2.8 | -4.3
CC(C)=CCCC(C)(O)C1CC[C@]2(C)C1C(O)CC1[C@@]3(C)CCC(O)C(C)(C)C3C(O[C@@H]3OC(CO)C(O)C(O)C3O[C@@H]3OC(C)C(O)C(O)C3O)C[C@]12C (some centres undefined) | -0.7 | . | . | . | .
Cc1ccc(S(=O)(=O)Nc2ccc3nc(-c4cccn4C)[nH]c3c2)cc1 | 87.5* | 3.7 | 2.7 | -3.7 | 15.6
COC(=O)[C@]12C[C@H](CC(=O)NCc3ccccc3)C(=O)N(Cc3ccc4c(c3)OCO4)C1=C[C@H](C(C)(C)C)O[C@@H]2C | . | . | . | . | 25.5
Cc1ccccc1C(=O)NC(=S)Nc1ccccc1N1CCCC1 | 39.3* | -5.9 | -0.5 | 85.2* | 29.3
O=[N+]([O-])c1cc(Cl)cc(C=NNC(=S)Nc2ccc(S(=O)(=O)N3CCOCC3)cc2)c1O | 67.1* | 19.6 | 21.2 | -15.1 | .
Cn1cccc1C=NNC(=O)C1COc2ccc(C(C)(C)C)cc2O1 (centres undefined) | 38.9* | 7.2 | 8.9 | 1.2 | .
Cc1nc2cc(C)c(C)cc2s1 | 4.3 | 2.9 | 4.1 | 2.3 | -4.4
COc1ccc(NC(=O)CS(=O)(=O)c2ccc(C)cc2)c(OC)c1 | -7.6 | 2.0 | 3.7 | 9.9 | 3.3
COc1cc(C(=O)Nc2nnc(-c3cc(C)n(C)n3)o2)cc(OC)c1OC | -4.0 | . | . | . | .
CCOC(=O)c1ccc(NS(=O)(=O)c2ccc(N3C(=O)CCC3=O)cc2)cc1 | 2.0 | . | . | . | .
CCCCCc1cc(=O)oc2c(C(CCN(CC)CC)c3ccc(N(C)C)cc3)c(OC)cc(OC)c12 (centres undefined) | 67.0* | 1.4 | -6.6 | -0.9 | 14.7
COc1ccc(C(O)=CC(=O)C(=O)NNC(=O)C(O)(c2ccccc2)c2ccccc2)cc1 | -1.7 | . | . | . | .
O=C(/C=C/c1ccc2c(c1)OCO2)NCCSc1ncc(-c2ccc(Cl)cc2)[nH]1 | 38.0* | . | . | . | .
COC(=O)c1ccc(C(=O)Nc2nnc(-c3cc(C)n(C)n3)o2)cc1 | 95.0* | . | . | . | .
CCOC(=O)Cn1cc(/C=C/[N+](=O)[O-])c2ccccc21 | -1.1 | -2.2 | 11.0 | 5.6 | 6.8
O=c1ccc(-c2cccs2)nn1Cc1c(F)cccc1Cl | -3.0 | . | . | . | .
SMILES | PriA SSB inh | Mtb hypoxia rep | Sa RN4220 lethal | Sa ugtP lethal | CCHFV vOTU inh
O=C(NNc1cccc(Cl)n1)Nc1cccc(C(F)(F)F)c1 | -2.3 | 4.8 | 1.5 | -3.5 | 6.2
CCN1CCCc2cc(CCNC(=O)NC(C)(C)C)ccc21 | 44.0* | . | . | . | .
Cc1ccc(S(=O)(=O)NC(=O)Nc2ccc(N(C)C)cc2)cc1 | 82.5* | 11.7 | 4.2 | 10.8 | 50.4*
OC(CNCC(c1ccc(Cl)cc1Cl)c1c[nH]c2ccccc12)c1ccccc1 (centres undefined) | 12.4 | -2.8 | 99.7* | 96.8* | 8.5
O=C(/C=C/c1ccc([N+](=O)[O-])s1)N1CCCC1 | -14.8 | 15.1 | 72.1 | 69.5 | 13.9
CC1=NN(c2ccccc2)C(=O)/C1=C/C=C/C=C/N(C)C | 5.5 | 63.1* | -5.4 | -5.5 | 15.9
Cc1cccc(C=NNC(=O)c2ccccc2-n2cccc2)c1 | 14.5 | 7.7 | 13.3 | 16.7 | .
O=C(Nc1cccc(C(F)(F)F)c1)c1cccnc1N1CCN(CCO)CC1 | -6.2 | 4.8 | 7.3 | -13.5 | -3.9
Cc1ccccc1Cn1nnc2c(=O)n(Cc3nc(-c4cccc(C(F)(F)F)c4)no3)cnc21 | -10.0 | . | . | . | .
COc1cccc(OCC(=O)NCC(c2ccsc2)N2CCCC2)c1 (centres undefined) | -6.0 | . | . | . | .
O=C(CNc1cccc2ccccc12)NN=Cc1ccc(OC(=O)/C=C/c2ccco2)cc1 | 13.3 | 1.5 | 7.0 | -7.1 | .
CC(C)c1nc(S(=O)(=O)N2CCC(c3ccc4c(c3)OCO4)C2)cn1C (centres undefined) | -14.0 | . | . | . | .
Cc1ccc(C2NC(=O)NC(O)(C(F)(F)F)C2C(=O)c2ccccc2)o1 (centres undefined) | -15.9 | 1.1 | 1.1 | -4.0 | 1.4
CCC(=NNC(=O)c1ccccc1O)c1c(C)[nH]n(-c2ccccc2)c1=O | -1.5 | -2.5 | 92.5* | 97.9* | .
O=C(CNc1cccc2ccccc12)NN=Cc1ccc([N+](=O)[O-])o1 | 15.0 | -5.5 | 99.4* | 100.2* | .
Nc1cc(N)cc(-c2nc3ccccc3[nH]2)c1 | 45.1* | -1.4 | 14.3 | -3.5 | 9.8
CCOc1ccccc1NC(=O)Cc1nnc(-c2ccsc2)o1 | -4.0 | . | . | . | .
COc1cccc(C=Nc2oc(-c3ccccc3)cc2C#N)c1O | -13.1 | 8.0 | 7.7 | -3.5 | .
COc1ccc(Cl)cc1C(=O)NNc1cc(=O)n(C)c(=O)n1C | 4.0 | . | . | . | .
Clc1cccc(Cl)c1Cn1nnc(N2CCCC2)n1 | -16.1 | 35.5* | 1.9 | 3.3 | 2.7
O=c1cc[nH]c2c(I)cccc12 | 26.8 | . | . | . | .
CC(C)N1CCc2c(sc(NC(=O)Cc3ccccc3)c2C(N)=O)C1 | -0.6 | 5.9 | -14.0 | -2.8 | -5.3
CCOC(=O)c1cc2c(ccn2C)n1Cc1ccccc1Cl | 2.1 | -11.3 | -7.3 | -4.9 | 1.9
C=C[C@]12CC[C@H](OC(C)=O)CC1=CCC1C2CC[C@@]2(C)C1CCC21OCCO1 (some centres undefined) | -8.4 | 4.4 | -5.1 | 92.3* | 11.0
Cc1ccc(N2CC(NC(=O)NCCCn3ccnc3)CC2=O)cc1C (centres undefined) | 51.0* | . | . | . | .
SMILES | PriA SSB inh | Mtb hypoxia rep | Sa RN4220 lethal | Sa ugtP lethal | CCHFV vOTU inh
Cc1cccc(OCCOC(=O)C2CCN(S(=O)(=O)c3ccc(C)c(C)c3)CC2)c1 | 46.7* | 2.6 | 2.7 | 12.7 | -6.6
CCN(CC)c1ccc(NC(=S)NC(=O)C2CCC2)cc1 | 55.2* | 15.3 | 3.8 | 14.2 | 9.5
O=C(Cn1c(=O)oc2cc(S(=O)(=O)N3CCCC3)ccc21)NC1CCCCC1 | -13.0 | -2.3 | 3.9 | -4.2 | 5.6
CCNc1sc(C(=O)c2cccs2)c(N)c1-c1nc2ccccc2s1 | 54.8* | 8.4 | 3.7 | -0.5 | -5.4
O=C(CSc1ccc(Cl)cc1)NN=Cc1ccc([N+](=O)[O-])o1 | 6.8 | -1.6 | 46.0 | 99.8* | .
CCCCCn1c(=O)c(C(=O)Nc2ccccc2S(N)(=O)=O)c(O)c2ccccc21 | 2.0 | 0.1 | 99.9* | 99.6* | 10.7
Cc1cccc(C(=O)NNC2=C(C(=O)C(F)(F)F)CCC2)c1O | 21.9 | 2.3 | 98.6* | 98.3* | -3.5
O=C(Nc1onc2c1CCCC2)C1CCCN1S(=O)(=O)c1cccs1 (centres undefined) | -7.0 | . | . | . | .
CCCN1CCCc2cc(CCNC(=O)c3cccc(F)c3)ccc21 | 41.0* | . | . | . | .
COc1ccc(/C=C/C(=O)c2c(O)cc(C)oc2=O)c(OC)c1 | -8.3 | 7.5 | -16.0 | 99.7* | 0.0
CCc1cccc(C)c1N(C(=O)Cn1c(CO)nc2ccccc21)[C@@H](C)COC | -4.0 | . | . | . | .
COc1ccc(S(=O)(=O)N=C2C=C(NS(=O)(=O)c3ccccc3)C(=O)c3ccccc32)cc1 | 3.2 | . | . | . | .
O=C(Nc1cc(Cl)cc(Cl)c1)N1CCCC1 | -11.2 | 19.9 | 90.6* | 91.6 | -6.4
COc1ccc(OS(=O)(=O)c2cc(OC)ccc2OC)cc1 | -34.0 | . | . | . | .
O=C(Nc1ccc(F)c(Cl)c1)N1CCCC1 | -5.4 | 9.0 | 2.5 | 9.4 | -9.8
CCc1cccc(C)c1N(C(=O)Cn1c(COC)nc2ccccc21)C(C)COC (centres undefined) | 46.4* | 3.9 | 7.1 | 1.8 | 0.6
